Data: the supplement of paper PMC12339681
Structures can show the parent of a compound that is named as a salt.

The compounds below were run on PBMC-derived induced microglia-like cells (piMGLC) (assay: synaptosome phagocytic index relative to DMSO control (fraction of DMSO); higher = more phagocytosis). Conditions: concentration: 10 uM (2 uM for compounds listed in Table S2); pretreatment time: 24 h; assay time: 3 h.
`CC[C@@]12C=C(C(=O)O)n3c4c(c5ccccc53)CCN(CCC1)[C@H]42` [Apovincaminic_acid_(hydrochloride_salt)] was tested, and the synaptosome phagocytic index was 0.745. With `C[C@H](N=C(NC#N)Nc1cccc2ncccc12)c1ccccc1` the synaptosome phagocytic index was 0.994. In the case of `CC(C)CCN(CCC(C)C)C(=O)c1ccc2nc(-c3ccc(C#N)cc3)c(CCCN3CCCC3)n2c1`, the synaptosome phagocytic index is reported as 0.408. In the case of `CN1C2CCCC1CC(NC(=O)c1nn(C)c3ccccc13)C2` (stereo unspecified) [Granisetron_(Hydrochloride)], the synaptosome phagocytic index is reported as 0.891. `CC(=O)c1c(C)c2cnc(Nc3ccc(N4CCNCC4)cn3)nc2n(C2CCCC2)c1=O` [Palbociclib_(isethionate)] was tested, and the synaptosome phagocytic index was 0.421. For `Cc1ccc(N2CCN(Cc3nc4ccccc4[nH]3)CC2)cc1C`, the synaptosome phagocytic index was 1.03. Compound `C[C@]12C=CC(=O)C=C1CC[C@@H]1[C@@H]2C(=O)C[C@@]2(C)[C@H]1CC[C@]2(O)C(=O)CO` [Prednisone] has a synaptosome phagocytic index of 0.718. `NCc1c[nH]c(=S)n1[C@H]1CCc2c(F)cc(F)cc2C1` [Nepicastat_(hydrochloride)] showed a synaptosome phagocytic index of 0.936. `CCCCCCCC(=O)c1c(O)cc(O)cc1CC(=O)OCC` [Cytosporone_B] was tested, and the synaptosome phagocytic index was 0.114. With `CN(C)C(=N)NC(=N)N` [Metformin_(hydrochloride)] the synaptosome phagocytic index was 0.668. In the case of `NC12CC3CC(CC(C3)C1)C2` [Amantadine_(hydrochloride)], the synaptosome phagocytic index is reported as 1.02. In the case of `Cc1c(N)c(=O)n(-c2ccccc2)n1C` [Ampyrone], the synaptosome phagocytic index is reported as 0.708. `NCCCS(=O)(=O)O` [Tramiprosate] gave a synaptosome phagocytic index of 1.14. `N#Cc1ccc2[nH]cc(CCCCN3CCN(c4ccc5oc(C(N)=O)cc5c4)CC3)c2c1` [Vilazodone] gave a synaptosome phagocytic index of 0.195. `N#Cc1ccc(Cn2ccc(NC(=O)Cc3ccc(C4(C(F)(F)F)CC4)cc3)n2)nc1` showed a synaptosome phagocytic index of 1.06. For `CCN(CC)CC(=O)Nc1c(C)cccc1C` [Lidocaine], the synaptosome phagocytic index was 0.907. Work on `CC(=O)Nc1cccc(-n2c(=O)n(C3CC3)c(=O)c3c(Nc4ccc(I)cc4F)n(C)c(=O)c(C)c32)c1` [Trametinib] yielded a synaptosome phagocytic index of 0.637. `CCN(C(=O)c1c(O)c2c(Cl)cccc2n(C)c1=O)c1ccccc1` [Laquinimod] showed a synaptosome phagocytic index of 0.888. Compound `CC(=O)Oc1ccccc1C(=O)O` [Aspirin] has a synaptosome phagocytic index of 0.579. In the case of `NC(=O)NO` [Hydroxyurea], the synaptosome phagocytic index is reported as 0.555. Compound `COc1cc2nc(C3CC3)nc(N3CCN(c4ccccc4OC)CC3)c2cc1OC` has a synaptosome phagocytic index of 0.0572. `COC(=O)C1=C(C)NC(C)=C(C(=O)OCCN(C)Cc2ccccc2)C1c1cccc([N+](=O)[O-])c1` (stereo unspecified) [Nicardipine_(hydrochloride)] was tested, and the synaptosome phagocytic index was 0.627. `O=C1NC(c2ccccc2)(c2ccccc2)C(=O)N1COP(=O)(O)O` [Fosphenytoin_(disodium)] gave a synaptosome phagocytic index of 0.487. `Clc1ccc(COC(Cn2ccnc2)c2ccc(Cl)cc2Cl)c(Cl)c1` (stereo unspecified) [Miconazole_(nitrate)] showed a synaptosome phagocytic index of 1.09. `CO/N=C(\C(=O)N[C@@H]1C(=O)N2C(C(=O)O)=C(COC(C)=O)CS[C@H]12)c1csc(N)n1` [Cefotaxime_(sodium_salt)] showed a synaptosome phagocytic index of 0.951. With `N#Cc1cccc(C(=O)Nc2cc(-c3ccccc3)nn2-c2ccccc2)c1` the synaptosome phagocytic index was 0.299. `N#Cc1cccc(-c2c[nH]c3ncnc(N4CCOCC4)c23)c1` showed a synaptosome phagocytic index of 0.623. With `C[C@@H](NC(=O)c1ccc(F)cc1)c1ccc2c(c1)CCN2C(=O)C1CCOCC1` the synaptosome phagocytic index was 0.908. `CC(C)CCn1c(CN2CCN(C(=O)C3CC3)CC2)nc2c1c(=O)n(C)c(=O)n2C` gave a synaptosome phagocytic index of 0.707. With `COc1c(N2CCNC(C)C2)c(F)cc2c(=O)c(C(=O)O)cn(C3CC3)c12` (stereo unspecified) [Gatifloxacin] the synaptosome phagocytic index was 0.702. `C[C@H]1OC[C@]2(c3cc(NC(=O)c4cnc(C(F)F)cn4)ccc3F)N=C(N)SC[C@H]12` [Elenbecestat] gave a synaptosome phagocytic index of 0.918. Compound `N[C@@H](CC(=O)O)C(=O)O` [L-Aspartic_acid] has a synaptosome phagocytic index of 0.871. `O=NN(CCCl)C(=O)NC1CCCCC1` [Lomustine] was tested, and the synaptosome phagocytic index was 0.897. For `CC(C)c1ccc(CC(=O)N2CCN(c3ccc(C#N)nn3)CC2)cc1`, the synaptosome phagocytic index was 0.943. `CC1(C)S[C@@H]2[C@H](NC(=O)[C@H](NC(=O)N3CCN(S(C)(=O)=O)C3=O)c3ccccc3)C(=O)N2[C@H]1C(=O)O` [Mezlocillin_(sodium)] gave a synaptosome phagocytic index of 0.977. In the case of `Cn1nnc2c(C(N)=O)ncn2c1=O` [Temozolomide], the synaptosome phagocytic index is reported as 0.824.
